# Inconclusive results are not listed. Active and inactive are the calls of the source. Rule for the calls: active = hit-call score of the fitted dose curve at least 0.9, where 1 is the maximum; inconclusive = response in the unintended direction; inactive = score below 0.9.
# Molecular target: human Serotonin Receptor 5-HT1A, HTR1A (gene 3350) (UniProt P08908)
# Assay: ERF_FR_GPCR_hHTR1A: Eurofins (ERF) G Protein-Coupled Receptor (GPCR) Radioligand Binding LeadHunter Assay for human Serotonin Receptor 5-HT1A Agonism, conducted at France lab site
# Method: ERF_FR_GPCR_hHTR1A is a biochemical, single-readout assay that uses extracted gene-proteins in a cell-free assay. Measurements were taken 1 hour after chemical dosing in a 96-well plate. See 5-HT1A Human Serotonin GPCR Binding (Agonist Radioligand) Assay, Cerep.ERF_FR_GPCR_hHTR1A is an assay component calculated from the ERF_FR_GPCR_hHTR1A assay. It is designed to measure radioligand binding using a type of binding reporter as detected by scintillation counting with radiometry technology.Data from the assay component ERF_FR_GPCR_hHTR1A was analyzed at the assay endpoint, ERF_FR_GPCR_hHTR1A, in the positive analysis fitting direction relative to DMSO as the negative control and baseline of activity. Using a type of binding reporter, gain-of-signal activity can be used to understand changes in binding as they relate to gene HTR1A. To generalize the intended target to other relatable targets, this assay endpoint is annotated to the gpcr intended target family, where the subfamily is serotonin.
# Human cells are incubated for 60 minutes at room temprature with [3H]8-OH-DPAT ligand (0.5 nM) and 8-OH-DPAT as control inhibitor. Test Sample Requirements: Minimum for 1) Screen: 60 ul of 10 mM stock -OR- 1 mg (pre-weighed) for 10 uM final testing. 2) Dose Response: 90 ul of 10 mM stock -OR- 1 mg (pre-weighed) for a top concentration at 10 uM.
# Sequence of human Serotonin Receptor 5-HT1A, HTR1A (gene 3350) (P08908 whole entry, looked up): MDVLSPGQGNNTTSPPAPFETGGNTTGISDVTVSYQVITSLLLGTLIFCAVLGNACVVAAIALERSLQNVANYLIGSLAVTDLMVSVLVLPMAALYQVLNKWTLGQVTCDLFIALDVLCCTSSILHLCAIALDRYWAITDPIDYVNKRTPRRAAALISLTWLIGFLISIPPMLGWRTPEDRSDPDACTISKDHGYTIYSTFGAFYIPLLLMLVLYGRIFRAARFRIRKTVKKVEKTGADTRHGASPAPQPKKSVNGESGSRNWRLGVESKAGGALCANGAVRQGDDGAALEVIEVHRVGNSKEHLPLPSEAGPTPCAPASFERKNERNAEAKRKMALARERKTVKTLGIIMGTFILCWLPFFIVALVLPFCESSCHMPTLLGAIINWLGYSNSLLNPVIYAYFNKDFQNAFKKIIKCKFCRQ
SMILES,AC50,outcome
COc1cc(/C=C/C(=O)CC(=O)/C=C/c2ccc(O)c(OC)c2)ccc1O,2010 nM (active),
O=C(/C=C/c1ccc(O)cc1)CC(=O)/C=C/c1ccc(O)cc1,,inactive
CCCCC[C@H](O)CC(=O)CCc1ccc(O)c(OC)c1,,inactive

# Source: PubChem BioAssay AID2284181 (EPA ToxCast)
